From the supplement of paper PMC11417369
± gives the standard deviation of the averaged measurements. In all, about 25,000 sequences were measured (“ln(normalized median fluorescence intensity)”: median about 10, highest 2% from about 12 on). The sample as a whole holds a higher share of the highest values than the screen did.

Tested on: PfAP2-G AP2 domain (GST-tagged)
Test: gcPBM binding intensity (ln(normalized median fluorescence intensity)); higher = stronger DNA binding
Summary of the method: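 An Agilent 4 × 180k array carrying primer-extended double-stranded 36-bp intergenic genomic probes and negative controls received GST-tagged P. falciparum DNA-binding domains expressed in E. coli, about 25 μg on average, for 1 h. The binding buffer contained 1× PBS, 1% milk, 0.2 mg/ml BSA, 0.5% salmon testes DNA and 0.03% Triton X-100. Binding intensity is the top Masliner-normalised natural-log median intensity across replicate spots of either probe orientation, read after Alexa488 anti-GST antibody staining and a 488 nm scan.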

Row | Sequence | gcPBM binding intensity (ln)
1 | AGGCACAAAATTAAATGTACATATATATATATATAT [XGTACX_site3323] | 11 ± 0.6
2 | GTATGTATGTATGTATGTACGTATGTATGTATATAT [XGTACX_site3369] | 11.6 ± 0.98
3 | TATATTTCAGGGGGGAGTACAAATTTTTTTATATAA [XGTACX_site1600] | 11.8 ± 0.87
4 | TTGGGCATAATGTCATGTACACAAATAATTCTTTAT [XGTACX_site861] | 11.5 ± 1
5 | AAAGATAAAATATTATGTACATATATATATATATAT [XGTACX_site5079] | 11.1 ± 0.56
6 | AAATAAATCTTATGCACACAAATAATTAATTAAACA [CACACA_site1693] | 10.06 ± 0.014
7 | AGAAAAATTATTTTGCGTACATATTTACAATAAAAA [XGTACX_site2144] | 11.5 ± 0.75
8 | TTATATGTTTTGTGTACACAATTTATTAAATTAATA [CACACA_site5645] | 11.7 ± 0.88
9 | TTATATTTATTTATTTGTACATATTTTTTTTTATAT [XGTACX_site1669] | 11.2 ± 0.67
10 | TTTATTTATTTTTGTTGTACACTTGTATATATTATT [XGTACX_site6486] | 11.4 ± 0.8
11 | AACAATGTTTTCTTGTGTACACATCATTAAAGAAAA [XGTACX_site4726] | 11.6 ± 0.88
12 | AATATAAATAAAAAATTGATTTCTTTAAAAAGGTAT [CACACA_negctrl_site1038] | 9.67 ± 0.18
13 | AGTTTTATATTTCTGAGTACTTATGAATCTAGCTCG [XGTACX_site4330] | 11.2 ± 0.72
14 | AAGGGGAAAAAAAAAAGTACACAAACATAGGATAAT [XGTACX_site377] | 11.7 ± 1
15 | ACATAATAAAAATAAATTCATAAGTAAATAAATAAA [TGCATGCA_negctrl_site186] | 9.88 ± 0.24
16 | AACTTTATACTTTTTTGTACTTAACCCTTACATTTT [XGTACX_site5798] | 11.1 ± 0.38
17 | AAAAAAAAAATTGAAAGTACACAAATGGGGTATTAT [XGTACX_site3960] | 11.5 ± 0.87
18 | ATATATATATATATATGTACATATTTTATTTAATTT [XGTACX_site1807] | 11.2 ± 0.69
19 | TAATTTATGACACGCGCACACATATATATATAGTAA [CACACA_site4249] | 10.6 ± 0.42
20 | TATACATAAAACAGTTCACACATTGTATGAATATAT [CACACA_site4751] | 9.855 ± 0.035
21 | ATTTAAGTAGTACATACACACACATATACAAAAAGA [CACACA_site9317] | 11.7 ± 1.3
22 | ATTTTTATTTTTTTTGTGCACATTTTCATTTTCTAT [GTGCAC_site9580] | 10.54 ± 0.085
23 | AAAAAATATAAAACGAGTACATATATAATAAGCAAA [XGTACX_site1360] | 11.4 ± 0.82

Row | Sequence | gcPBM binding intensity (ln)
24 | ATAATATATATATATATATTATCAAATATATATATA [GTGCAC_negctrl_site346] | 9.55 ± 0.23
25 | ATACACATATGTTAATGTACACATATATAATATTTA [XGTACX_site163] | 11.3 ± 0.78
26 | ATTTTATATATGTGTTGTACGGTGAACATTTTGATA [XGTACX_site6538] | 10.8 ± 0.58
27 | ATGTATATATTTTTATGTACATATTTTTAATTTATA [XGTACX_site2982] | 11.4 ± 0.87
28 | TTTTTTTTTTTTACGTGTACATAAATGTTAAGTAAT [XGTACX_site3901] | 11.4 ± 0.91
29 | ATATATATATATAGTAGTACTCTCTCTGTATATATA [XGTACX_site3754] | 11.3 ± 0.75
30 | AAAAGAAAAGAGAGGAGTACAAAATATAATTATCTA [XGTACX_site5172] | 11.3 ± 0.76
31 | TTCATTCAAATCCAAGCATGCTTTATTAAAAAATTA [TGCATGCA_site567] | 9.84 ± 0.26
32 | TTAAAGCTTGCATATACACACATACATAAATTCATA [CACACA_site7208] | 10 ± 0.18
33 | AATGCTATCTTCTTATTTTTCATACACAACATGAAC [CACACA_negctrl_site1809] | 10.2 ± 0.11
34 | TTAAGAAAAAAAAAAAGTACACACATATAATATATA [XGTACX_site6268] | 11.6 ± 1
35 | ATAAACATCGGTAGTACACACATTCATGTACTTGAT [CACACA_site3037] | 11.8 ± 1
36 | TTTTTATAAAAATGAACACACACATATATATATATA [CACACA_site9160] | 10.2 ± 0.49
37 | TAAGGTTAAATAATATGTACATATTATTATATATAT [XGTACX_site6953] | 11.3 ± 0.72
38 | AAATTAATGTATATGTGAAGCAAGGGATGCGGCAGA [CACACA_negctrl_site406] | 10.2 ± 0.12
39 | AAATAATTTATAAATAAATACATTGTTACTTTTTCT [GTGCAC_negctrl_site639] | 9.62 ± 0.29
40 | ATACATATATAAATACGTACATATATAATTATATAT [XGTACX_site8178] | 11.6 ± 0.93
41 | TTTATATATTTTAGGTGTACATAAATTTTTATATAT [XGTACX_site5597] | 11.7 ± 1.1
42 | TATTCAAAGAAAAACTGTACGTGTAGCAAACGTCAT [XGTACX_site7713] | 11.5 ± 0.83
43 | ACCAAATTATCAAATGGTACACATAAAATAATAAAA [XGTACX_site865] | 11.3 ± 0.74
44 | AAAAAAAAAAAAAAAAGTACATATATATATAATTAT [XGTACX_site7836] | 11.7 ± 0.89
45 | TTATTATAAAAATGTAGTACAATACTTTTTTTTTTT [XGTACX_site732] | 11.7 ± 0.84
46 | TATAAAAAAAAATGTGGTACATATTTCCATTTTCCA [XGTACX_site4571] | 11.3 ± 0.76

Row | Sequence | gcPBM binding intensity (ln)
47 | GTAAATAATAAACACCGTACATGGTATAATTCAATG [XGTACX_site3655] | 10.7 ± 0.33
48 | TTTTATTTATATTATACACACAAGGAAAAAAAAAAA [CACACA_site7690] | 10.2 ± 0.26
49 | TAATTGTACGCCAATACACACAGAATTAGAATGTAG [CACACA_site102] | 11.8 ± 1.3
50 | ATATGATCATTTTATCATTTTGCTTTTTCTTTTTTT [CACACA_negctrl_site1325] | 9.4 ± 0.42
51 | ATAAATATAACATATTGTACCCTTAAAAAGGAACAA [XGTACX_site352] | 11.7 ± 0.96
52 | CTTTAACCATATATGTGTACGTATTTTATTCATATT [XGTACX_site6212] | 11.8 ± 1.1
53 | TGTTGTATTGAAGCTAAAAAATGAGGCAAAAAAAAA [CACACA_negctrl_site1189] | 10.2 ± 0.26
54 | ATATTTATATATAGTAGTACTTTCAATAATTTAAAT [XGTACX_site7276] | 11.4 ± 0.84
55 | AAAAAAAAAAAAAGTACACACATACAGATAAATATA [CACACA_site5067] | 11.6 ± 1
56 | AGTAATAATCGGCATGCATGTCAGTGGTAGTATATA [TGCATGCA_site312] | 10.3 ± 0.41
57 | AAAAAAAAAAAAAGTACACACATACATATAAATATA [CACACA_site8533] | 11.5 ± 0.86
58 | TCTTTTGAACAAATTTGTACGTATATAAAAATATTT [XGTACX_site6547] | 11.4 ± 0.71
59 | ATGTATATATATTTGTGTACATATTTAGGAAATAAA [XGTACX_site2904] | 11.6 ± 1
60 | AAAAAAAAAACAAATACACACGCACCCAAAAAAAAA [CACACA_site8166] | 10.5 ± 0.26
61 | GTCTGCATATGGATACGTACACATATATATTAATGT [XGTACX_site2260] | 11.7 ± 0.91
62 | AAATTATATATGATGTGTACATAAATATATACACAT [XGTACX_site8761] | 11.4 ± 0.83
63 | TAAAAATATATGTATACACACATATATATATATATA [CACACA_site3951] | 10 ± 0.38
64 | TAAAAGGATGCATATACACACATATAGATTTATATA [CACACA_site7336] | 9.915 ± 0.035
65 | TTAATATAATAGAAGTGTACACACATATTTATGTGT [XGTACX_site6672] | 11.5 ± 0.78
66 | TATACATTTATGTACACACACATATCTGTATATTTA [CACACA_site5617] | 11.5 ± 0.97
67 | TGTATGTATGTATTATTTGTTATTTTAATTTTTTTG [TGCATGCA_negctrl_site256] | 10.36 ± 0.085
68 | TAATAAATCAAATGCACACACACAAAAAAAAAAAAA [CACACA_site161] | 10 ± 0.49
69 | GATAATAATAAGTGTACACATATATTTAGAAGAGTA [CACACA_site4245] | 11.5 ± 0.85

Row | Sequence | gcPBM binding intensity (ln)
70 | TATATCTACTACACACGTACACAAAATAAGATACCT [XGTACX_site7886] | 11.5 ± 0.97
71 | TATGATATAATTATGTGTACACAATTTTTTTTTTTT [XGTACX_site1084] | 11.6 ± 0.8
72 | ATATATAATTTTTGCTGTACACAAAATATTAATTTA [XGTACX_site2057] | 11.5 ± 0.86
73 | TATATCTGTTTATATTGTACACATATATATATATAT [XGTACX_site714] | 11.4 ± 0.93
74 | AAAAAAAAAGGTACTACACACTATTCTCAATAGAAA [CACACA_site6193] | 11.1 ± 0.86
75 | TTTCTTTTTAAATAGGTGCATATTTTTATAAATATA | 10.1 ± 0.38
76 | ATTCCAAAAAAATCAAGTACTAATTTATTATATTAC [XGTACX_site3920] | 10.9 ± 0.49
77 | TATTTAATTTTTAAATGTACATATAAAATAATATAT [XGTACX_site2422] | 11.2 ± 0.89
78 | CAGGGCAGGGGGAAGGGTACACATAAAAGAAAATAA [XGTACX_site172] | 11.7 ± 1.1
79 | ATAAATAAAGGACACACACACACACTAGAAAAAAAA [CACACA_site5450] | 11.2 ± 0.92
80 | TAAAACATATATACAAGTACACAAAGGATATATATA [XGTACX_site3710] | 11.4 ± 0.95
81 | CTTCCTATATTTTACTGTACTTTTTTTTTTTTTTTT [XGTACX_site4016] | 11.7 ± 0.98
82 | AAAAGTGTATGTAGGTGTACTTTTTATTTCTTCTTT [XGTACX_site8819] | 11.6 ± 0.98
83 | AATGATTTTGATTAACGTACGTACAAATATATATAT [XGTACX_site6604] | 11.5 ± 0.82
84 | GGAAGATGAAAAATAAAGCATGTGCTGTACAAACGA [CACACA_negctrl_site1625] | 10.8 ± 0.37
85 | ATGTGTATATATTATTGTACATATATATATATATAT [XGTACX_site4627] | 11.2 ± 0.82
86 | GCTATATATTACAATCGTACAATATATATATATATA [XGTACX_site6730] | 10.8 ± 0.68
87 | TCTATTTTCTTATGAATGCACTAATTTATAAAACGT | 10.1 ± 0.13
88 | TATAAAAATATATTTACACACTATAAATATCGAAAG [CACACA_site6896] | 9.96 ± 0.18
89 | TTTTTGTATTCTACCTTAACAATCTTAAAGATTTTT [CACACA_negctrl_site1157] | 9.97 ± 0.11
90 | ACCTATTTATAATAGTGTACGTACAAATTTGTTTAC [XGTACX_site8176] | 11.7 ± 0.89
